Columns and labels:
[1] = target: T1, Serine/threonine-protein kinase TBK1 (Homo sapiens) (UniProt Q9UHD2); conditions: at 10 µM
T1 sequence (whole entry): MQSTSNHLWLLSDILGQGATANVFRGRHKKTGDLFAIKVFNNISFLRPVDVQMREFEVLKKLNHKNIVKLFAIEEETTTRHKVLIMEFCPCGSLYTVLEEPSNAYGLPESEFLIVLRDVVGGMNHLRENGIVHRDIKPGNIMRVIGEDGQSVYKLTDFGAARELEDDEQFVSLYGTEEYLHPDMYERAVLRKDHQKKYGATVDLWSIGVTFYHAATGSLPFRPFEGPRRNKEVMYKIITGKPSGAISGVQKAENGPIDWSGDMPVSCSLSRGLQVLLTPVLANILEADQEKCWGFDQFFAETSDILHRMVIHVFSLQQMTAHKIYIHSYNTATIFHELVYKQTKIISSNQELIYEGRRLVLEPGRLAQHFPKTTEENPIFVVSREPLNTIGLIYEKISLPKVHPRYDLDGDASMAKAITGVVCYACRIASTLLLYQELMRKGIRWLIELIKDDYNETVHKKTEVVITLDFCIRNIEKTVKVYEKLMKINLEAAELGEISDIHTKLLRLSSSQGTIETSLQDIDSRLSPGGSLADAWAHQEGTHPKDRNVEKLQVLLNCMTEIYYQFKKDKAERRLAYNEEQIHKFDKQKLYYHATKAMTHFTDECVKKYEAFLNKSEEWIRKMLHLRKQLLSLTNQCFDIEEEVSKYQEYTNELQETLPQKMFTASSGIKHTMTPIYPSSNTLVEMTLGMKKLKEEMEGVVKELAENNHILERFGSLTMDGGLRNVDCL

[2] = target: T2, TGF-beta receptor type-1 (Homo sapiens) (UniProt P36897); conditions: at 1 µM
T2 sequence (whole entry): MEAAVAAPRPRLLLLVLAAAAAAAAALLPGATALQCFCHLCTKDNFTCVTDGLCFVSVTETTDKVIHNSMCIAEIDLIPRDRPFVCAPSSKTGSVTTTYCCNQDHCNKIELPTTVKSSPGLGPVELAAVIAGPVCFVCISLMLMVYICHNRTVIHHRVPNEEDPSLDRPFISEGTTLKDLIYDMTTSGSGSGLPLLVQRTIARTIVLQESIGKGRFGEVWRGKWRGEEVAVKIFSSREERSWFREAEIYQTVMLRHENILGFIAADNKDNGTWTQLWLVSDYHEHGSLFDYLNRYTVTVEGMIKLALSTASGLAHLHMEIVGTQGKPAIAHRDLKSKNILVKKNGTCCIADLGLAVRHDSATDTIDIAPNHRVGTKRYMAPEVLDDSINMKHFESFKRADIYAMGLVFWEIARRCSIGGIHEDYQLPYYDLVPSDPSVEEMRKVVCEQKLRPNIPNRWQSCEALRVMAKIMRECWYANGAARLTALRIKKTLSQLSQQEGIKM

[3] = target: T2, TGF-beta receptor type-1 (Homo sapiens); conditions: at 10 µM
[4] = target: Insulin-like growth factor 1 receptor (Homo sapiens) (UniProt P08069); conditions: at 1 µM
[5] = target: Insulin-like growth factor 1 receptor (Homo sapiens) (UniProt P08069); conditions: at 10 µM
[6] = target: T3, Inhibitor of nuclear factor kappa-B kinase subunit alpha (Homo sapiens) (UniProt O15111); conditions: at 1 µM
T3 sequence (whole entry): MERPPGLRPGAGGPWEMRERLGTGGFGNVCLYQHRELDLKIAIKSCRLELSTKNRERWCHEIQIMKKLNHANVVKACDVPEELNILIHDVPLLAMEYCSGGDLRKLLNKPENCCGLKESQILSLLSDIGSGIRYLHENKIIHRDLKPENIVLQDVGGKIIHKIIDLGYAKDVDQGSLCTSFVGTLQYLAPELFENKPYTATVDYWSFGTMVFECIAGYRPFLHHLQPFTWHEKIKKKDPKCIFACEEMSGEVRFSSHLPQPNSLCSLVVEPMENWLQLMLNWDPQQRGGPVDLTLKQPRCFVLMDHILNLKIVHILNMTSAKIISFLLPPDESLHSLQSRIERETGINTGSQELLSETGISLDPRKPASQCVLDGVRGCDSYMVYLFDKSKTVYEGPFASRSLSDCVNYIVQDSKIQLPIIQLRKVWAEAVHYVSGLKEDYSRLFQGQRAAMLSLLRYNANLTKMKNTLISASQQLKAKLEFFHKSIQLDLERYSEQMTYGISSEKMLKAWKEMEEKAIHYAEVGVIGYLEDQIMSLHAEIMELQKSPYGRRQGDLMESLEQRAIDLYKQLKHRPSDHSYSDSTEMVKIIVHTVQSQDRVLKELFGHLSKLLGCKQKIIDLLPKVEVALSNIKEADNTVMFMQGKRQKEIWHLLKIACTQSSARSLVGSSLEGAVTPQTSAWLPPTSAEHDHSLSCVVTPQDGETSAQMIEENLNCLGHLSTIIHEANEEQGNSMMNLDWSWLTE

[7] = target: T3, Inhibitor of nuclear factor kappa-B kinase subunit alpha (Homo sapiens); conditions: at 10 µM
[8] = target: T4, Inhibitor of nuclear factor kappa-B kinase subunit beta (Homo sapiens) (UniProt O14920); conditions: at 1 µM
T4 sequence (whole entry): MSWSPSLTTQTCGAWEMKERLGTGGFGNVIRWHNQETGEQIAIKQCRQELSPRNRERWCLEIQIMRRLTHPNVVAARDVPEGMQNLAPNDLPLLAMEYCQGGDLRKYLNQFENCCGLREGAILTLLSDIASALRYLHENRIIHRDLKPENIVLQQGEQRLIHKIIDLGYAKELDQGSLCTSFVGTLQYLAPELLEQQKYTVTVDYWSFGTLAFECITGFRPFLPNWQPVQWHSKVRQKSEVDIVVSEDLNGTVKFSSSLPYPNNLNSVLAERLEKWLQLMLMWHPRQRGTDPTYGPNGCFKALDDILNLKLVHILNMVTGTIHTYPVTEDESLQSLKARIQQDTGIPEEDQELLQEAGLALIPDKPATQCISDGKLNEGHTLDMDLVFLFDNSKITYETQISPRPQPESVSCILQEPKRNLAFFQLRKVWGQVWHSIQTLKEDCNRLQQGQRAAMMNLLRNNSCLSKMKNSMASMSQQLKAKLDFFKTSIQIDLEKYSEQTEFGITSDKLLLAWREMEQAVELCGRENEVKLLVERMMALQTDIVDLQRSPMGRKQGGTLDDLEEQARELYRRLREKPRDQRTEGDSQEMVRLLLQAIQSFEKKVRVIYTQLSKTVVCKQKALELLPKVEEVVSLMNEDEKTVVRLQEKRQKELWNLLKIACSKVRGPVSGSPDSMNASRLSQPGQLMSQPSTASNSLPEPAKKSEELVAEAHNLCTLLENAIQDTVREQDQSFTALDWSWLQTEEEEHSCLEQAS

[9] = target: T4, Inhibitor of nuclear factor kappa-B kinase subunit beta (Homo sapiens); conditions: at 10 µM
[10] = target: Insulin receptor (Homo sapiens) (UniProt P06213); conditions: at 1 µM
Insulin receptor (Homo sapiens), sequence (P06213 28-758 limits assumed): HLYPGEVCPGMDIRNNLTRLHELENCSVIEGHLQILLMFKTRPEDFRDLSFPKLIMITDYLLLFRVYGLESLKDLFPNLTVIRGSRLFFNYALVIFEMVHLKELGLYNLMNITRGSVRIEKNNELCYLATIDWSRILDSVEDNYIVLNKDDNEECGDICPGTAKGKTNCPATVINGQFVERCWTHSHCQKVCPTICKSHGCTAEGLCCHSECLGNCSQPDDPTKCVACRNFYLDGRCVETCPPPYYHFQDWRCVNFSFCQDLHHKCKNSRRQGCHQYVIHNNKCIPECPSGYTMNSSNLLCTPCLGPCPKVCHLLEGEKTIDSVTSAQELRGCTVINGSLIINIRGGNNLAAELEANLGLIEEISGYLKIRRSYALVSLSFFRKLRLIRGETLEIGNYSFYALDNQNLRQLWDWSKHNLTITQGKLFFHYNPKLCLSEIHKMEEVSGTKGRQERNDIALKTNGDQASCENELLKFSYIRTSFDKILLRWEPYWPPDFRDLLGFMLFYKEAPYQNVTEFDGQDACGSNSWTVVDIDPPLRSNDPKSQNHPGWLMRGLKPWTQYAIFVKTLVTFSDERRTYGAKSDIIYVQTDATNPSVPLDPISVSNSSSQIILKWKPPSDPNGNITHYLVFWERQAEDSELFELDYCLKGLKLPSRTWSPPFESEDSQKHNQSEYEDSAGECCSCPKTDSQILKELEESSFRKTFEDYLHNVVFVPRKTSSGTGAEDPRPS
Insulin receptor (Homo sapiens), sequence (P06213 763-1382 limits assumed): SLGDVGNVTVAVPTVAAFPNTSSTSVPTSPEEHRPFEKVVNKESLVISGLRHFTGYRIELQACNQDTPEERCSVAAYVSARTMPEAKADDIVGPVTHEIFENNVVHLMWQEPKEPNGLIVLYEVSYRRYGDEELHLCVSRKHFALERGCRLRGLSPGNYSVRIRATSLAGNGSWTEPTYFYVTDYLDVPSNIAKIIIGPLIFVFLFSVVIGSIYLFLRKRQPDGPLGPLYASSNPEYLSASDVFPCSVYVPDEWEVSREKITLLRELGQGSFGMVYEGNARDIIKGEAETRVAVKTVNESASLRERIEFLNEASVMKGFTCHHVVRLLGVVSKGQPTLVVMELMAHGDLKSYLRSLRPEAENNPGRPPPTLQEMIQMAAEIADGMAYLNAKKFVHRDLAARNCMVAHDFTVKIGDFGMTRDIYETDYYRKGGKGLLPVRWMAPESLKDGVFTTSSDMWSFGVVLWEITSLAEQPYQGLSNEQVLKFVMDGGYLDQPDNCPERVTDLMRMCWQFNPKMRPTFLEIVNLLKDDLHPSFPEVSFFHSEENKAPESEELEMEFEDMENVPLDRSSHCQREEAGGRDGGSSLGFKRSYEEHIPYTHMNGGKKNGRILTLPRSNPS

Insulin-like growth factor 1 receptor (Homo sapiens), sequence (P08069 31-736 limits assumed): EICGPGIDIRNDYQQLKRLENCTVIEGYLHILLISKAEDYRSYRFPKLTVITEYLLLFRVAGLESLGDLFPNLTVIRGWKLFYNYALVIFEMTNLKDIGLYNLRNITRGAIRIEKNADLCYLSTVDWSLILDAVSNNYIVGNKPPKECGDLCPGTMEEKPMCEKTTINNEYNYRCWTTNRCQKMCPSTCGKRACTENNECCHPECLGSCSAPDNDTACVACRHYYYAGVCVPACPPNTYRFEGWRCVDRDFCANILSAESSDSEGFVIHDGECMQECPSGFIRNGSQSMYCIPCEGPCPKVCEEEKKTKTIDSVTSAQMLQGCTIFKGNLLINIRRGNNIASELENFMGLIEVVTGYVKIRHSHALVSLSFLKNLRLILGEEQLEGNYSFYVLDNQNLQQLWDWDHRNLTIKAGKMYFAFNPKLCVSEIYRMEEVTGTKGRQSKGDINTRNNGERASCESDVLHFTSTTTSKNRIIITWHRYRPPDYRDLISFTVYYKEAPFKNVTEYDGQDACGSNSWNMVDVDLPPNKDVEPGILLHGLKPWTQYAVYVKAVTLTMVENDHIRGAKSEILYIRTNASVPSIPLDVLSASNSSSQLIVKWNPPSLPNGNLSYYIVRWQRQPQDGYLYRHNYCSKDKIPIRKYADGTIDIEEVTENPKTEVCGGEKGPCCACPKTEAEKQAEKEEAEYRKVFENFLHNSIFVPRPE
Insulin-like growth factor 1 receptor (Homo sapiens), sequence (P08069 741-1367 limits assumed): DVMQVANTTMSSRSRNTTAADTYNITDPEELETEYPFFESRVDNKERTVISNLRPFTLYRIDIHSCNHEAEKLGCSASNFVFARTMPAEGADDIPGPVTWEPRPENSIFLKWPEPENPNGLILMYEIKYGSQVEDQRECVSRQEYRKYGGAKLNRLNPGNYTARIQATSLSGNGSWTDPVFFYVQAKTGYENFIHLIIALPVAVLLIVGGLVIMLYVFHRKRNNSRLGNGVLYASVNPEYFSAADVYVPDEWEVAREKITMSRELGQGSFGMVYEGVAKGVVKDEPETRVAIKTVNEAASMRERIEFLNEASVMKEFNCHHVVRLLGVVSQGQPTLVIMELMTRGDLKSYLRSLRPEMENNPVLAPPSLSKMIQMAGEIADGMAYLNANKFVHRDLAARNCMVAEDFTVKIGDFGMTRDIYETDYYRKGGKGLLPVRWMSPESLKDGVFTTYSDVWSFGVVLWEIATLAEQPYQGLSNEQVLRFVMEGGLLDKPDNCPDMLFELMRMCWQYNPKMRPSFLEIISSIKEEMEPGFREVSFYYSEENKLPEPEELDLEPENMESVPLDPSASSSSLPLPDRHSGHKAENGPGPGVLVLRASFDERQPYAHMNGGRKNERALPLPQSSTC

`O=c1cc(-c2cccc3c2Sc2ccccc2S3)oc(N2CCOCC2)c1` was tested, and the residual activity [1] was 80%, the residual activity [2] was 114% and the residual activity [3] was 88%. The residual activity [4] was 105%, the residual activity [5] was 101% and the residual activity [6] was 98%. It also gave a residual activity [7] of 93%, a residual activity [8] of 106% and a residual activity [9] of 103%. For the same compound, the residual activity [10] was 105%.

From ChEMBL document CHEMBL2218924, “A broad activity screen in support of a chemogenomic map for kinase signalling research and drug discovery” (Biochem J, 2013)
